# Reference: paper PMC5540273 (PLoS ONE, 2017)
# Assays:
# Details in all cases: concentration: 1 μM, replicates: in singlicate; n = 1
# [1] = system: CAMK1B
# [2] = system: CAMK1D
# [3] = system: CAMK1G
# [4] = system: CAMK1
# [5] = system: CAMK2A
# [6] = system: CAMK2B
# [7] = system: CAMK2D
# [8] = system: CAMK2G
# [9] = system: CAMK4
# [10] = system: CAMKK1
# [11] = system: CAMKK2
# [12] = system: CASK
# [13] = system: T1, CDC2L1
# T1 construct: gene CDK11B
# [14] = system: CDC2L2
# [15] = system: T2, CDC2L5
# T2 construct: gene CDK13
# [16] = system: T3, CDK11
# T3 construct: gene CDK19
# [17] = system: CDK2
# [18] = system: CDK3
# [19] = system: CDK4-cyclinD1
# [20] = system: CDK4-cyclinD3
# 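Note: KINOMEscan kinase panel screen.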
SMILES,%Inh [1] [%],%Inh [2] [%],%Inh [3] [%],%Inh [4] [%],%Inh [5] [%],%Inh [6] [%],%Inh [7] [%],%Inh [8] [%],%Inh [9] [%],%Inh [10] [%],%Inh [11] [%],%Inh [12] [%],%Inh [13] [%],%Inh [14] [%],%Inh [15] [%],%Inh [16] [%],%Inh [17] [%],%Inh [18] [%],%Inh [19] [%],%Inh [20] [%]
Clc1cc(Cl)cc(Nc2ccnc(Nc3cc(Cl)cc(Cl)c3)n2)c1 [GSK175726],3,10,0,7,4,0,0,8,0,10,0,13,5,18,0,19,0,0,0,0
Fc1cc(Cl)ccc1Nc1ccnc2cc(I)ccc12 [GW551191],5,0,0,0,0,0,1,14,0,0,0,24,0,0,0,16,0,0,0,0
COc1ccccc1-c1ccc2c(NC(=O)C3CC3)n[nH]c2n1 [SB-711239],33,12,27,4,0,0,16,9,0,9,0,8,0,3,2,19,0,8,9,0
CS(=O)(=O)c1ccc(-c2c(-c3ncn[nH]3)sc(N3CCOCC3)c2C#N)cc1,25,16,11,13,14,30,6,11,18,19,19,0,9,10,0,0,0,17,0,0
Cc1csc(-c2nc(Nc3ccncc3)c3ccccc3n2)n1 [GW869640],9,0,14,5,10,2,17,25,0,26,23,26,0,5,8,7,7,9,11,1
Cn1ccc2ncnc(Oc3ccc(Nc4nc5ccccc5[nH]4)cc3)c21,0,0,0,0,7,5,2,0,0,14,22,0,0,1,0,6,6,0,0,0
COc1ccccc1CNC(=O)c1cc(C(=O)c2ccccc2C)c[nH]1 [GSK364507],7,0,0,9,0,0,0,12,0,7,5,12,0,19,0,15,0,10,0,7
Cc1c(O)cccc1Nc1ccnc2ccc(C(F)(F)F)cc12.Cl [GW466413],2,7,0,1,0,0,0,0,0,12,3,0,0,0,0,17,0,0,0,0
COc1ccc(Nc2nccc(NCCNC(=O)Nc3ccccc3F)n2)cc1 [GSK1379901],35,3,69,1,0,0,51,13,0,0,0,9,5,20,0,12,0,16,0,9
Cc1ccc(C(=O)Nc2ccc(Nc3ccnc4cc(-c5ccccn5)ccc34)cc2O)cc1.Cl [GW440146],13,20,0,39,0,0,0,8,0,0,0,3,0,11,0,0,0,5,16,0
